# According to ChEMBL document CHEMBL4888484, “Replenishing the malaria drug discovery pipeline: Screening and hit evaluation of the MMV Hit Generation Library 1 (HGL1) against asexual blood stage Plasmodium falciparum ,using a nano luciferase reporter read-out” (2022):
# In all, about 4,800 compounds went through this assay and about 410 (8.5%) showed an effect of 50% or more. The sample holds strong results, similar compounds and a random draw of the others, so the mix is not that of the screen.
# Tested on: Plasmodium falciparum
# Assay: Confirmatory screen in NF54 pLDH assay, in single point, at 2uM, 72h
# Assay type: functional, Erythrocyte
# Settings: timepoint 72 hour
row,Structure (SMILES),% Inhibition
1,Cn1c(=O)c2c(-c3ccc(Cl)cc3)n(-c3cccc4cccc(N)c34)cc2n(C)c1=O,91%
2,CC1CCN(c2nc3c(c(Oc4cccc(F)c4)n2)CN(Cc2ccccn2)CC3)CC1,21%
3,COc1ccc([C@@H]2C=C(c3ccc(Cl)cc3)N=C3NC(NC(=O)c4ccccc4OC)=NN32)cc1,89%
4,Cc1cc2ncc(-n3cncn3)c(-c3ccccc3)n2n1,8%
5,Cc1cc(Cl)ccc1S(=O)(=O)N1CCc2nnc([C@H]3CCN(C(C)C)C3)n2CC1,10%
6,O=C(c1cccc(COc2ccc(Br)cc2)c1)N1CCN(Cc2ccccc2)CC1,-14%
7,Cc1ccc(-n2nc(C)cc2NC(=O)CN2CCCN(c3ccc(C(F)(F)F)cn3)CC2)cc1,9%
8,COc1ccccc1N(CC(=O)NCCN1CCOCC1)S(=O)(=O)c1ccc(C)cc1,7%
9,CC(C)N(CCS(C)(=O)=O)C(=O)NCc1ccco1,10%
10,Cn1n[n+](CCCCC(Cl)(Cl)Cl)c2ccccc21,52%
11,O=S(=O)(c1ccc2nncn2c1)N(Cc1cccc(Cl)c1)c1ccccc1,9%
12,O=C1CCC[C@H](O)N1Cc1ccc(F)cc1,8%
13,CCC(C)(C)N(C)C(=O)c1ccccc1Cl,-1%
14,COc1cc(C(=O)Nc2ccc3sc(NC(=O)c4cc(OC)c(OC)c(OC)c4)nc3n2)cc(OC)c1OC,67%
15,Cc1ccc(CNC(=O)[C@@H](C)C2CCOCC2)cc1C,7%
16,Cn1cc2c(n1)CCC[C@@H]2NC(=O)c1cccc(C(=O)NC2CC2)c1,0%
17,Cc1ccc(S(=O)(=O)CC(=O)NC(C)(C)C)cc1,5%
18,O=C(CN1CCOCC1)N1CCN(CCCOc2ccccc2)CC1,9%
19,COCc1ncc(-c2noc(C3CC4CCC3C4)n2)c(N)n1 (stereo not drawn),-14%
20,NC(=O)[C@H]1CCCN(c2ccnc(C(=O)NCc3ccccc3)c2)C1,4%
21,O=C(Nc1ccc(N2CCn3c(nc4ccccc43)C2)cc1)c1ccc(F)cc1,14%

row,Structure (SMILES),% Inhibition
1,Cc1cccc(CN(Cc2cccc(C)n2)C[C@H]2CCCCO2)n1,90%
2,O=C(c1cc(-c2ccncc2)on1)N1CCOC2(CCCCCC2)C1,8%
3,CC(C)(C)c1cc2c(NCC3=CCOCC3)nccn2n1,9%
4,Cn1n[n+](CC(=O)Nc2ccccc2Cl)c2ccccc21,3%
5,Cc1nn(-c2nc3ccccc3[nH]2)c2c1[C@@H](c1cccnc1)CC(=O)N2,79%
6,CCn1ccc([C@H](C)NC(=O)c2cc(-c3ccc(OC)cc3)nc3c2c(C)nn3C)n1,12%
7,CCc1ccc(C2=Nc3cccnc3N(CC(=O)Nc3c(C)cc(C)cc3C)C(=O)C2)cc1,2%
8,O=C1c2cc3ccccc3c(-c3ccccc3)c2C(=O)N1c1ccccc1,-16%
9,Brc1ccc(Oc2ncc(CN3CCOCC3)s2)cc1,7%
10,COc1ccc(Nc2nc(C(C(F)(F)F)(C(F)(F)F)C(F)(F)F)nc(C(C(F)(F)F)(C(F)(F)F)C(F)(F)F)n2)cc1,11%
11,O=S(=O)(Nc1cccc2cccnc12)c1cccs1,64%
12,Cc1nccc(O[C@H]2CCCN(C(=O)CN3CCN(c4ccccc4)C3=O)C2)n1,9%
13,Cc1ccc(NC(=O)CN2N=C(C(=O)Nc3ccccc3)CCC2=O)cc1,-10%
14,O=C1c2[nH]nc(-c3cccs3)c2[C@@H](c2cccc(O)c2)N1c1nccs1,5%
15,CC(C(=O)Nc1nccs1)N1CCCC(c2ccn[nH]2)C1 (stereo not drawn),45%
16,COc1cc(NC(=O)Cn2c(=O)n(C)c(=O)c3c2c(-c2ccccc2)cn3C)cc(OC)c1OC,-8%
17,Cc1nc(-c2ccc(N3CCC(NCCCn4ccnc4)CC3)cc2)cs1,23%
18,C[C@H]1CCN(c2nc(-c3ccccn3)nc3c2CCC3)C1,93%
19,O[C@@H](Cc1ccc2ccccc2n1)c1ccccc1,-3%
20,Cc1ncsc1COC(=O)c1ccnc(N(C)C)c1,10%
21,CC1(C)c2ccccc2CCN1C(=O)CCc1ncc(-c2ccccc2)o1,8%

row,Structure (SMILES),% Inhibition
1,Cc1ccccc1C(=O)Cc1ncc[nH]1,53%
2,CCN1CCN(c2cccc(NC(=O)c3cc(F)cc4c(=O)c5cc(F)ccc5[nH]c34)c2)CC1,96%
3,COc1cccc(NC(=O)Nc2ccc3c(c2)NC(=O)C(C)(C)O3)c1,-4%
4,Cc1ccc(O)c(CNc2ccc3c(c2)OCC3(C)C)n1,-19%
5,COC(=O)c1nc(NC(=O)C2(C)CCCC2)sc1C(C)C,-9%
6,COc1cc(CC2CN(C(=O)c3cscn3)C2)cc(OC)c1,3%
7,Cc1cccc(NC(=O)c2cc(C)nc3c2c(C)nn3-c2ccc(F)cc2)c1,0%
8,CCN(CC)C(=O)c1cc(C)n(-c2ccc3c(c2)OCCO3)c1C,-3%
9,CN(C(=O)C1CC=CC1)c1ccc(NC(=O)C2CC=CC2)cc1Cl,-13%
10,Cc1c2c(C(F)(F)F)cc(=O)n(CCC(=O)Nc3ncc(Cl)cc3Cl)c2nn1C,-7%
11,Nc1nc(Cc2ccccc2)c(Br)c(=O)[nH]1,5%
12,Cc1c(C(=O)N2CC[C@H](CC(C)(C)C)C2(C)C)nnn1-c1cnn(C)c1,-9%
13,Cn1c(C(=O)N2CC[C@H](N)C2)ccc1-c1cccc(Br)c1,11%
14,COc1ccc(-n2nc(C(=O)N3CCN(c4ncccn4)CC3)c(=O)cc2OC)cc1,-29%
15,Oc1ccc(-c2nnc(-c3ccc(O)cc3)nn2)cc1,22%
16,COc1ccc(-c2cc(C(=O)N[C@H]3CCN(c4ccc(=O)[nH]n4)C3)c(C)n2C)cc1,58%
17,CN1CCN(c2c(F)cc3c(=O)c(C(=O)O)cn(-c4ccc(OC5CC6CCC5(C)C6(C)C)c(F)c4)c3c2F)CC1 (stereo not drawn),-4%
18,Cc1cc(C)cc([C@@H](O)CNC(=O)NCC(C)(C)c2ccncc2)c1,3%
19,Cc1cc(OCc2ccc(C(=O)Nc3ncn(Cc4c(F)cccc4Cl)n3)o2)ccc1Cl,0%
20,CC(C)(C)NC(=O)c1ncc(Br)cc1Br,5%
21,COc1ccc(N2CCN(c3nc(-c4ccccc4)cs3)CC2)cc1,0%
